Test results from PubChem BioAssay AID651871 (Sanford-Burnham Center for Chemical Genomics, 2012).
“And” between values parts separate entries of the source, which are not always exact repeats. Equal entries are not always repeated.

The compounds below were run on HL-1 (assay: cardiomyocyte survival under oxidative or metabolic stress – cell-based, panel, H9c2 and HL-1, ATP luminescence, set 2, SAR follow-up (AID 651871;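 note: cells exposed to stressor for 2 h before ATP readout; reference of the scale not given here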)). Settings: H9c2/HL-1 cardiomyocytes, 2-deoxyglucose stress, with 2-deoxyglucose, run 11, at 79 µM (top of the series).
For `CCOC(=O)c1cccc(NC(=O)CNC(=O)c2cc(-c3cc(OC)c(OC)c(OC)c3)nc3ccccc23)c1`, the activity (protection/inhibition) was 66.5%. In the case of `COc1ccc2c(c1OC)C(=O)N1c3ccccc3C(=O)N(Cc3cccc(Cl)c3Cl)C21` (stereo not drawn), the activity (protection/inhibition) is reported as 42.6% and -9.56%. `COc1ccc2nc(-c3cc(OC)c(OC)c(OC)c3)cc(C(=O)NCC(=O)Nc3ccc(C(C)=O)cc3)c2c1` was tested, and the activity (protection/inhibition) was 89%.
